# Laboratory results from PubChem BioAssay AID1159580 (chemical genetic matrix, 2015).
# About 2,000 (36%) of roughly 5,500 compounds were called active. Another 18% or so got no clear call; they are omitted. The list shows a part of the results. A number with no mark means an inactive call. Rule as the data show it: active = normalized growth mostly below about 0.91 (no sharp cut-off); inconclusive = no clear call, values can overlap the other calls; inactive = mostly above about 0.92.
# Test: chemical genetic growth profiling, strain panel (AID 1159580);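 also: tested at 20 µM; growth read once vehicle control cultures reached saturation at 30 °C; 1 = growth at the plate median or of vehicle wells; lower values mean less growth of the strain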
# Conditions: growth OD
compound,measurement,setting,value
CCOC(=O)c1c(C)cc(O)c(C=O)c1O,normalized growth,"S. cerevisiae deletion strains, locus YJR075W, strain HOC1, active compounds read low",0.272 (active)
same,normalized growth,"S. cerevisiae deletion strains, locus YKL009W, strain mrt4, active compounds read low",0.446 (active)
same,normalized growth,"S. cerevisiae deletion strains, locus YKL068W, active compounds read low",0.799 (active)
same,normalized growth,"S. cerevisiae deletion strains, locus YKL085W, strain MDH1 (second series), active compounds read low",0.528 (active)
same,normalized growth,"S. cerevisiae deletion strains, locus YKL085W, strain MDH1, active compounds read low",0.528 (active)
same,normalized growth,"S. cerevisiae deletion strains, locus YKL160W, strain elf1, active compounds read low",0.655 (active)
same,normalized growth,"S. cerevisiae deletion strains, locus YKL190W, strain CNB1, active compounds read low",0.108 (active)
same,normalized growth,"S. cerevisiae deletion strains, locus YKR001C, strain vps1, active compounds read low",0.103 (active)
same,normalized growth,"S. cerevisiae deletion strains, locus YKR026C, strain gcn3, active compounds read low",0.823 (active)
same,normalized growth,"S. cerevisiae deletion strains, locus YKR091W, strain srl3, active compounds read low",0.851 (active)
same,normalized growth,"S. cerevisiae deletion strains, locus YLL001W, strain dnm1, active compounds read low",0.568 (active)
same,normalized growth,"S. cerevisiae deletion strains, locus YLL026W, active compounds read low",0.706 (active)
same,normalized growth,"S. cerevisiae deletion strains, locus YLL041C, strain sdh2, active compounds read low",0.823 (active)
same,normalized growth,"S. cerevisiae deletion strains, locus YLR027C, strain aat2, active compounds read low",0.593 (active)
same,normalized growth,"S. cerevisiae deletion strains, locus YLR039C, strain RIC1, active compounds read low",0.0958 (active)
same,normalized growth,"S. cerevisiae deletion strains, locus YLR058C, strain SHM2, active compounds read low",0.202 (active)
same,normalized growth,"S. cerevisiae deletion strains, locus YLR102C, strain apc9, active compounds read low",0.221 (active)
same,normalized growth,"S. cerevisiae deletion strains, locus YLR113W, strain HOG1, active compounds read low",0.157 (active)
same,normalized growth,"S. cerevisiae deletion strains, locus YLR221C, strain rsa3, active compounds read low",0.499 (active)
same,normalized growth,"S. cerevisiae deletion strains, locus YLR258W, strain gsy2, active compounds read low",0.681 (active)
same,normalized growth,"S. cerevisiae deletion strains, locus YLR262C, strain YPT6 (second series), active compounds read low",0.153 (active)
same,normalized growth,"S. cerevisiae deletion strains, locus YLR262C, strain YPT6, active compounds read low",0.113 (active)
same,normalized growth,"S. cerevisiae deletion strains, locus YLR268W, strain sec22, active compounds read low",0.091 (active)
same,normalized growth,"S. cerevisiae deletion strains, locus YLR320W, strain mms22, active compounds read low",0.292 (active)
same,normalized growth,"S. cerevisiae deletion strains, locus YLR330W, strain CHS5, active compounds read low",0.176 (active)
same,normalized growth,"S. cerevisiae deletion strains, locus YLR342W, strain FKS1 (second series), active compounds read low",0.159 (active)
same,normalized growth,"S. cerevisiae deletion strains, locus YLR342W, strain FKS1, active compounds read low",0.586 (active)
same,normalized growth,"S. cerevisiae deletion strains, locus YLR357W, strain rsc2, active compounds read low",0.772 (active)
same,normalized growth,"S. cerevisiae deletion strains, locus YLR370C, strain arc18, active compounds read low",0.656 (active)
same,normalized growth,"S. cerevisiae deletion strains, locus YLR371W, strain rom2, active compounds read low",0.158 (active)
same,normalized growth,"S. cerevisiae deletion strains, locus YLR384C, strain iki3, active compounds read low",0.718 (active)
same,normalized growth,"S. cerevisiae deletion strains, locus YLR418C, strain cdc73, active compounds read low",0.13 (active)
same,normalized growth,"S. cerevisiae deletion strains, locus YML016C, strain PPZ1, active compounds read low",0.344 (active)
same,normalized growth,"S. cerevisiae deletion strains, locus YML032C, strain rad52, active compounds read low",0.137 (active)
same,normalized growth,"S. cerevisiae deletion strains, locus YML120C, strain ndi1, active compounds read low",0.652 (active)
same,normalized growth,"S. cerevisiae deletion strains, locus YML124C, strain tub3, active compounds read low",0.262 (active)
same,normalized growth,"S. cerevisiae deletion strains, locus YMR058W, strain fet3, active compounds read low",0.0978 (active)
same,normalized growth,"S. cerevisiae deletion strains, locus YMR078C, strain ctf18, active compounds read low",0.112 (active)
same,normalized growth,"S. cerevisiae deletion strains, locus YMR125W, strain sto1, active compounds read low",0.673 (active)
same,normalized growth,"S. cerevisiae deletion strains, locus YMR129W, active compounds read low",0.722 (active)
same,normalized growth,"S. cerevisiae deletion strains, locus YMR205C, strain PFK2, active compounds read low",0.47 (active)
same,normalized growth,"S. cerevisiae deletion strains, locus YMR223W, strain ubp8, active compounds read low",0.2 (active)
same,normalized growth,"S. cerevisiae deletion strains, locus YMR231W, strain pep5, active compounds read low",0.311 (active)
same,normalized growth,"S. cerevisiae deletion strains, locus YMR263W, strain SAP30, active compounds read low",0.353 (active)
same,normalized growth,"S. cerevisiae deletion strains, locus YMR307W, strain GAS1, active compounds read low",0.133 (active)
same,normalized growth,"S. cerevisiae deletion strains, locus YNL067W, strain RPL9B, active compounds read low",0.201 (active)
same,normalized growth,"S. cerevisiae deletion strains, locus YNL071W, strain lat1, active compounds read low",0.248 (active)
same,normalized growth,"S. cerevisiae deletion strains, locus YNL128W, strain TEP1, active compounds read low",0.237 (active)
same,normalized growth,"S. cerevisiae deletion strains, locus YNL153C, strain GIM3, active compounds read low",0.205 (active)
same,normalized growth,"S. cerevisiae deletion strains, locus YNL183C, strain NPR1, active compounds read low",0.0359 (active)
same,normalized growth,"S. cerevisiae deletion strains, locus YNL209W, strain ssb2, active compounds read low",0.392 (active)
same,normalized growth,"S. cerevisiae deletion strains, locus YNL233W, strain BNI4, active compounds read low",0.153 (active)
same,normalized growth,"S. cerevisiae deletion strains, locus YNL248C, strain rpa49, active compounds read low",0.635 (active)
same,normalized growth,"S. cerevisiae deletion strains, locus YNL250W, strain rad50, active compounds read low",0.514 (active)
same,normalized growth,"S. cerevisiae deletion strains, locus YNL271C, strain bni1, active compounds read low",0.347 (active)
same,normalized growth,"S. cerevisiae deletion strains, locus YNL298W, strain CLA4, active compounds read low",0.382 (active)
same,normalized growth,"S. cerevisiae deletion strains, locus YNL307C, strain MCK1, active compounds read low",0.0757 (active)
same,normalized growth,"S. cerevisiae deletion strains, locus YNL322C, strain KRE1 (second series), active compounds read low",0.797 (active)
same,normalized growth,"S. cerevisiae deletion strains, locus YNL322C, strain KRE1, active compounds read low",0.207 (active)
same,normalized growth,"S. cerevisiae deletion strains, locus YNR049C, strain mso1, active compounds read low",0.796 (active)
same,normalized growth,"S. cerevisiae deletion strains, locus YNR052C, strain pop2, active compounds read low",0.155 (active)
same,normalized growth,"S. cerevisiae deletion strains, locus YOL006C, strain TOP1, active compounds read low",0.137 (active)
same,normalized growth,"S. cerevisiae deletion strains, locus YOL012C, strain htz1",0.305
same,normalized growth,"S. cerevisiae deletion strains, locus YOL147C, strain pex11, active compounds read low",0.0808 (active)
same,normalized growth,"S. cerevisiae deletion strains, locus YOR001W, strain rrp6, active compounds read low",0.604 (active)
same,normalized growth,"S. cerevisiae deletion strains, locus YOR061W, strain CKA2, active compounds read low",0.486 (active)
same,normalized growth,"S. cerevisiae deletion strains, locus YOR069W, strain VPS5, active compounds read low",0.255 (active)
same,normalized growth,"S. cerevisiae deletion strains, locus YOR070C, strain gyp1, active compounds read low",0.535 (active)
same,normalized growth,"S. cerevisiae deletion strains, locus YOR080W, strain dia2, active compounds read low",0.642 (active)
same,normalized growth,"S. cerevisiae deletion strains, locus YOR083W, strain WHI5, active compounds read low",0.674 (active)
same,normalized growth,"S. cerevisiae deletion strains, locus YOR106W, strain vam3, active compounds read low",0.358 (active)
same,normalized growth,"S. cerevisiae deletion strains, locus YOR136W, strain idh2, active compounds read low",0.267 (active)
same,normalized growth,"S. cerevisiae deletion strains, locus YOR144C, strain elg1, active compounds read low",0.136 (active)
same,normalized growth,"S. cerevisiae deletion strains, locus YOR184W, strain ser1, active compounds read low",0.0931 (active)
same,normalized growth,"S. cerevisiae deletion strains, locus YOR231W, strain MKK1, active compounds read low",0.142 (active)
same,normalized growth,"S. cerevisiae deletion strains, locus YOR265W, strain rbl2, active compounds read low",0.697 (active)
same,normalized growth,"S. cerevisiae deletion strains, locus YOR270C, strain vph1, active compounds read low",0.263 (active)
same,normalized growth,"S. cerevisiae deletion strains, locus YOR290C, strain snf2, active compounds read low",0.558 (active)
same,normalized growth,"S. cerevisiae deletion strains, locus YOR316C, strain cot1, active compounds read low",0.213 (active)
same,normalized growth,"S. cerevisiae deletion strains, locus YPL051W, strain arl3, active compounds read low",0.225 (active)
same,normalized growth,"S. cerevisiae deletion strains, locus YPL055C, strain LGE1, active compounds read low",0.171 (active)
same,normalized growth,"S. cerevisiae deletion strains, locus YPL078C, strain atp4, active compounds read low",0.558 (active)
same,normalized growth,"S. cerevisiae deletion strains, locus YPL106C, strain sse1, active compounds read low",0.708 (active)
same,normalized growth,"S. cerevisiae deletion strains, locus YPL240C, strain hsp82, active compounds read low",0.75 (active)
same,normalized growth,"S. cerevisiae deletion strains, locus YPL241C, strain CIN2, active compounds read low",0.224 (active)
same,normalized growth,"S. cerevisiae deletion strains, locus YPL256C, strain CLN2, active compounds read low",0.15 (active)
same,normalized growth,"S. cerevisiae deletion strains, locus YPR119W, strain clb2, active compounds read low",0.164 (active)
same,normalized growth,"S. cerevisiae deletion strains, locus YPR141C, strain kar3, active compounds read low",0.704 (active)
same,normalized growth,"S. cerevisiae deletion strains, locus YPR163C, strain tif3, active compounds read low",0.0943 (active)
same,normalized growth,"S. cerevisiae deletion strains, locus YPR167C, strain met16, active compounds read low",0.252 (active)
same,normalized growth,"S. cerevisiae deletion strains, strain wtn01, active compounds read low",0.166 (active)
same,normalized growth,"S. cerevisiae strains, strain wild type, active compounds read low",0.162 (active)
